Here are results for one molecule from ChEMBL document CHEMBL2218924, “A broad activity screen in support of a chemogenomic map for kinase signalling research and drug discovery” (Biochem J, 2013).

The target in assay [1] is Tyrosine-protein kinase SYK (Homo sapiens) (UniProt P43405). The note with it: at 10 µM.
In assay [2] the target is T1, Mitogen-activated protein kinase kinase kinase 7 (Homo sapiens) (UniProt O43318).
T1 sequence (whole entry): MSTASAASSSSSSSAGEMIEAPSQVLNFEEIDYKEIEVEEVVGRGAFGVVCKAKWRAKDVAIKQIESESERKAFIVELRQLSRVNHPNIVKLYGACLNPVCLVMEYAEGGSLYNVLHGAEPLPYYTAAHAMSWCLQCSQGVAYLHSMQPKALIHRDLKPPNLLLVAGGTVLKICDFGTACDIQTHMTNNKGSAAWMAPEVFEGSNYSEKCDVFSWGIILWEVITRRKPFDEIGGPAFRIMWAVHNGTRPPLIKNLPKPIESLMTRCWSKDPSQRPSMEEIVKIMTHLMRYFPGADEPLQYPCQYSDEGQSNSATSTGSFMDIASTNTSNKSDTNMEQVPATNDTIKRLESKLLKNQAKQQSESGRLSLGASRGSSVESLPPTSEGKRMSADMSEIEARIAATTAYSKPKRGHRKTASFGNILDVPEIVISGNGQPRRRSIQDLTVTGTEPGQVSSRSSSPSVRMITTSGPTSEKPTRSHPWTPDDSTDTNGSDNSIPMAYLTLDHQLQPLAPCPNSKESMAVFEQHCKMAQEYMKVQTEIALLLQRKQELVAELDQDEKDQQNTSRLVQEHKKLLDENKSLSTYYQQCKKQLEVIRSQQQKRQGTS
The note with it: at 1 µM.

Assay [3] concerns the target T1, Mitogen-activated protein kinase kinase kinase 7 (Homo sapiens). The settings on record: at 10 µM.
The target of assay [4] is T2, Serine/threonine-protein kinase TAO1 (Homo sapiens) (UniProt Q7L7X3).
T2 sequence (whole entry): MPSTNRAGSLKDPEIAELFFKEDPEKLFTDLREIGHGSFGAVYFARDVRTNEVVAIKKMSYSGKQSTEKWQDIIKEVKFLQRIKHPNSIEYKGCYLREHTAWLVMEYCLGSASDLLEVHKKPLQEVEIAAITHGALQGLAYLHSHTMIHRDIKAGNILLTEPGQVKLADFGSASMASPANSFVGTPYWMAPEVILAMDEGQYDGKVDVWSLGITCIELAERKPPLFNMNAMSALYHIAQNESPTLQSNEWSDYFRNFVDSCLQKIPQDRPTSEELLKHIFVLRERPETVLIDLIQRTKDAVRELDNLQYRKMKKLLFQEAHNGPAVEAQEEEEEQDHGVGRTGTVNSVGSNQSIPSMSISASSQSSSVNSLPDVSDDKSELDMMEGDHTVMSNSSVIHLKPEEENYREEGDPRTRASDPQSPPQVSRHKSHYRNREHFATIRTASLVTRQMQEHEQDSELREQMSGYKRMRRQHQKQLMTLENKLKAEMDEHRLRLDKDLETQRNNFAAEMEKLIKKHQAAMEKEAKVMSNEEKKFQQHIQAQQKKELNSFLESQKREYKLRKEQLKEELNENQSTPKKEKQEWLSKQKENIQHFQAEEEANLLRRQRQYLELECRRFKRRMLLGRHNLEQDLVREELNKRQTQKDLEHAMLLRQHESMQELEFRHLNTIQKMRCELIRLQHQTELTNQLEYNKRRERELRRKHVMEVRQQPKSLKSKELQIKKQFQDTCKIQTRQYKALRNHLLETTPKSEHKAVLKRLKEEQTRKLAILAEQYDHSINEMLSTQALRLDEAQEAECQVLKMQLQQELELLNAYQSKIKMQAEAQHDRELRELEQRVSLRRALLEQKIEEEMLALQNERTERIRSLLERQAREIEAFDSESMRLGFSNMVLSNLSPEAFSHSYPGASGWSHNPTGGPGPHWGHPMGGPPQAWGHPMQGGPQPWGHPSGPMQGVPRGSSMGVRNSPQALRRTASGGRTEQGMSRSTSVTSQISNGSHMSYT
The settings on record: at 1 µM.

In assay [5] the target is T2, Serine/threonine-protein kinase TAO1 (Homo sapiens). The note with it: at 10 µM.
The target of assay [6] is T3, Serine/threonine-protein kinase TAO2 (Homo sapiens) (UniProt Q9UL54).
T3 sequence (whole entry): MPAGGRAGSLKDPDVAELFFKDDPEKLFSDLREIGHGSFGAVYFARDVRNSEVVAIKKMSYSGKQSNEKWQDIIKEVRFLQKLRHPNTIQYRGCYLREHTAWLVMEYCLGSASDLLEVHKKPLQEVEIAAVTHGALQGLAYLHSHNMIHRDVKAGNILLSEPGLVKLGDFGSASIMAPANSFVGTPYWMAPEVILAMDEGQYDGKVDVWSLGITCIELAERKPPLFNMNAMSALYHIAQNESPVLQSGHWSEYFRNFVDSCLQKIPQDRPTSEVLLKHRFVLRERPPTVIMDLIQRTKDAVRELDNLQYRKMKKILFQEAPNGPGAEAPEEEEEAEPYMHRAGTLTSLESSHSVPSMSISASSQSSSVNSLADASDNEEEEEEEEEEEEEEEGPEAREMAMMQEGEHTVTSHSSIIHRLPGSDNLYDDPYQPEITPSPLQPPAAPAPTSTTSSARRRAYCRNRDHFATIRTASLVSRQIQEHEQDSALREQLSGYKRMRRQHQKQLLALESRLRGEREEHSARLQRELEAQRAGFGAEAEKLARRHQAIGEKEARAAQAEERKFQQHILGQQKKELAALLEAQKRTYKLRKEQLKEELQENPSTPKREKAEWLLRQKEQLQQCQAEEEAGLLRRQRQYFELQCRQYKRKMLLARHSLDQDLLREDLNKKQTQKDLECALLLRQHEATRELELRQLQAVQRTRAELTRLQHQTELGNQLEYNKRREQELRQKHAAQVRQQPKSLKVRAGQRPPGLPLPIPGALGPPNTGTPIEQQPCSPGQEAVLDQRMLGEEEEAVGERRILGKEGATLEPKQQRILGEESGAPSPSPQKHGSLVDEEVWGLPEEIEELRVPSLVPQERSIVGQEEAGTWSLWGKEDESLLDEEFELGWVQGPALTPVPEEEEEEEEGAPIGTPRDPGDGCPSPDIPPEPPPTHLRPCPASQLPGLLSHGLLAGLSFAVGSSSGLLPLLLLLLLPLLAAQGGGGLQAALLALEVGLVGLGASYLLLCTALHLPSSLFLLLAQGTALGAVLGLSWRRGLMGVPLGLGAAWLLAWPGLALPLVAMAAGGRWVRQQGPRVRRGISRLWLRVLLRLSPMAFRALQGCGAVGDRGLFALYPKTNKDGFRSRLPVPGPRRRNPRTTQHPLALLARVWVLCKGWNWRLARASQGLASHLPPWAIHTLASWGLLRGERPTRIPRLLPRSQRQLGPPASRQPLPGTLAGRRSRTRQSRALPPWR
The note with it: at 1 µM.

In assay [7] the target is T3, Serine/threonine-protein kinase TAO2 (Homo sapiens). The settings on record: at 10 µM.
In assay [8] the target is T4, Serine/threonine-protein kinase TAO3 (Homo sapiens) (UniProt Q9H2K8).
T4 sequence (whole entry): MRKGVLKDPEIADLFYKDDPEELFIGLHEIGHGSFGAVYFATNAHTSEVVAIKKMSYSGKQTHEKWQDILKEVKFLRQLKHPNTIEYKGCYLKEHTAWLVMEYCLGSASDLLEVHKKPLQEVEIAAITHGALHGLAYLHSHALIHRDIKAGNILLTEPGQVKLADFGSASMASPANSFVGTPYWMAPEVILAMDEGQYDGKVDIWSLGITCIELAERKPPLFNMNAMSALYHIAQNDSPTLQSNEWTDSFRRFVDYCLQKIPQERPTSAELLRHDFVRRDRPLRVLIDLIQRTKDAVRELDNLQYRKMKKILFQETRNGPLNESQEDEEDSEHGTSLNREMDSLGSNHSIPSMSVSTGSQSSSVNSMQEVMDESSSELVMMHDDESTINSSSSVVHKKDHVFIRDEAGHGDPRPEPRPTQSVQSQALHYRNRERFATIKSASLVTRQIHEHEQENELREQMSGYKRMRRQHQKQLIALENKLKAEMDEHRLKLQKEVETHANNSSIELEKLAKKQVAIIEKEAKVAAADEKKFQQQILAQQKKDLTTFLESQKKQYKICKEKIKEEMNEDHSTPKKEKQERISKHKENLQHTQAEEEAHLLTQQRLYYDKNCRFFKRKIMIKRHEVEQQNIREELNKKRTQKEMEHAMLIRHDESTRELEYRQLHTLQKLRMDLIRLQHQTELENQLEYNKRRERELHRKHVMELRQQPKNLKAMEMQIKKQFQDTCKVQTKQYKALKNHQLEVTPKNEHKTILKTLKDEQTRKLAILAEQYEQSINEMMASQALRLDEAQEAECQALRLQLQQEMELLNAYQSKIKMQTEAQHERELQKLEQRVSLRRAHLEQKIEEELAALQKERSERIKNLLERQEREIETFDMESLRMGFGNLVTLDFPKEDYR
The settings on record: at 1 µM.

Assay [9] deals with T4, Serine/threonine-protein kinase TAO3 (Homo sapiens). The settings on record: at 10 µM.
Assay [10] addresses T5, Serine/threonine-protein kinase TBK1 (Homo sapiens) (UniProt Q9UHD2).
T5 sequence (whole entry): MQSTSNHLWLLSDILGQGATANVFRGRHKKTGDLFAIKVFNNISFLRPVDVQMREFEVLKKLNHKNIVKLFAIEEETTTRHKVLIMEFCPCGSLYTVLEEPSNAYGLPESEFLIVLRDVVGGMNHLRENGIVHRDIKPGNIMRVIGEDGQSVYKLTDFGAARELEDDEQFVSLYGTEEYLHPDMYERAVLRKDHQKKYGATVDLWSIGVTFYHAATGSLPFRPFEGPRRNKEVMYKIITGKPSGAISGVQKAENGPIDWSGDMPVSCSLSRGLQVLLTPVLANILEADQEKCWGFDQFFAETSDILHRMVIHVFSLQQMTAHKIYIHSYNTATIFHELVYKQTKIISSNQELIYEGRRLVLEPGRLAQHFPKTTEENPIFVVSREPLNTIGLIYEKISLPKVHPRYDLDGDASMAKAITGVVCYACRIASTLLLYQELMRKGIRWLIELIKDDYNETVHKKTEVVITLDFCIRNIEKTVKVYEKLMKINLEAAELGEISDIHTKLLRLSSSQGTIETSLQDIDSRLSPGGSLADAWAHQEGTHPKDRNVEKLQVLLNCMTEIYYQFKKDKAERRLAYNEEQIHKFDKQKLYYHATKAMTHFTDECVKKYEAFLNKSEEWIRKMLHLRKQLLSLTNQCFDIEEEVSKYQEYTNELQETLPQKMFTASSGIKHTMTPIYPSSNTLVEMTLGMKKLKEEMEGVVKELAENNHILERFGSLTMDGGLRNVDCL
The settings on record: at 1 µM.

As for `O=C(O)c1ccc2c3c1cccc3c(=O)n1c3ccccc3nc21`, the residual activity in assay [1] came to 105%; in assay [2] it was 89%; in assay [3], 41%; in assay [4] it was 90%; in [5], 56%; in assay [6], 110%. In addition, the residual activity came out at 91% in [7], 91% in [8], 65% in [9] and 19% in assay [10].
